Bioassay records as filed in PubChem.
IL1B secr inh – inhibitors of inflammasome signaling (IL-1 beta secretion); THP-1 LPS/ATP IL-1B secretion, AlphaLISA, 16 h; stronger effect = lower value; activity change, % at 57.5 µM; 360,000 compounds, 4.7% hits; AID 743279; in the data active = activity change below about -50%; inconclusive = mostly about -30% to -49%
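Secreted IL-1B measured by AlphaLISA bead assay after 16 h compound exposure of THP-1 cells; compounds (final up to 57.5 uM) added 1 h before LPS (250 ng/mL) and ATP (1.25 mM) stimulation; lower signal means less secretion.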
TDP1 cell noCPT – qHTS for Inhibitors of human tyrosyl-DNA phosphodiesterase 1 (TDP1): qHTS in cells in absence of CPT; DT40 Tdp1-/- hTDP1 cells, no CPT, ATP luminescence, 48 h; Potency, µM (highest dose often 46.2 µM), hits mostly inhibitors; 420,000 compounds, 15% hits; also: nearly all actives have a fitted effect of over 55% in size
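Chicken DT40 Tdp1-/- cells stably complemented with human TDP1 were seeded at 400 cells/well with DMSO in place of 20 nM camptothecin. After compound pinning, cells grew at least 48 hr at 37 °C; viability read by CellTiter-Glo luminescence.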
VP16 counter – inhibits Gal4-VP16 luciferase reporter, ROR gamma counter-screen. Potency, µM (top dose mostly 53.6 µM), actives largely listed as inhibitors. 310,000 compounds, 3.5% hits. Drosophila S2 Gal4-VP16 UAS-luciferase, luminescence, 20 h;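 also: Gal4-VP16 expression switched on by copper sulfate through the metallothionein promoter; nearly all actives have a fitted effect of over 50% in size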
RORgamma inh – inhibitors of mouse ROR gamma transcriptional activity; P51450; Drosophila S2 Gal4-RORgamma UAS-luciferase reporter, 20 h; Potency, µM (series often up to 53.6 µM), usual class: inhibitors; 310,000 compounds, 5.4% hits; also: nearly all actives have a fitted effect of over 60% in size
Target sequence (P51450 whole entry, looked up, the tested form may be a part): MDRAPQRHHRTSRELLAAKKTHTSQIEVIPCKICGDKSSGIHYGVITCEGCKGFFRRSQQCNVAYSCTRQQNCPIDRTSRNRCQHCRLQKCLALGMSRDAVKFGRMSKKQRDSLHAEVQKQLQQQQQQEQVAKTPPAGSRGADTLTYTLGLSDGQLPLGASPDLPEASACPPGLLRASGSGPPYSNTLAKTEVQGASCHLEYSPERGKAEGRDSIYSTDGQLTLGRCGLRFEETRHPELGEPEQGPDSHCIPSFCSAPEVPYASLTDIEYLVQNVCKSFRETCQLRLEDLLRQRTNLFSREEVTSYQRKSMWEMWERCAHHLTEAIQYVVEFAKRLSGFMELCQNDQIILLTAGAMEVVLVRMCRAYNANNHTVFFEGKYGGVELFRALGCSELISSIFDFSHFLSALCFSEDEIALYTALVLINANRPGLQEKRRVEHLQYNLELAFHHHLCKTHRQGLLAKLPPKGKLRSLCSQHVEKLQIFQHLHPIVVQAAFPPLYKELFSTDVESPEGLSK
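ROR gamma transcriptional activity was tracked as Gal4-UAS luciferase output in stably transfected Drosophila Schneider cells, with compound added 1 hr before 700 uM copper sulfate induction and a 20 hr ambient-temperature incubation.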
LDHA block – LDHA (human) enzyme inhibition. activity change, % (values are at about 110 or 230 µM). 480,000 compounds, 0.15% hits. P00338. purified LDHA, NADH/diaphorase-resazurin fluorescence; stronger effect = lower value; in the data active = activity change below about -30%; inconclusive = mostly about -25% to -30%
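Human LDH5 (2 nM) was incubated with 0.06 mM NADH and 0.2 mM pyruvate for 5 min at room temperature in Tris pH 7.4. Remaining NADH was coupled through diaphorase/resazurin, and resorufin fluorescence was read at 0 and 20 min.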
DT40 TDP1 CPT – DT40-hTDP1 cell growth loss with CPT; chicken DT40 Tdp1-/-;hTDP1 cells + 20 nM CPT, ATP luminescence, 48 h; Potency, µM (top dose mostly 46.2 µM), actives largely listed as inhibitors; 420,000 compounds, 12% hits; also: nearly all actives have a fitted effect of over 55% in size
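Chicken DT40 Tdp1-/- cells stably complemented with human TDP1 were seeded at 400 cells/well in medium containing 20 nM camptothecin, exposed to pin-transferred compounds, and grown at 37 °C for at least 48 hr. Viability was read as ATP luminescence.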
Numbers stand for hits; [ ] = another dose, or the depositor's remark. Sampled rows, rich in hits. Any-hit rate of the full collection: about 18%. Unless noted, calls follow the shape of the dose curve; as a rule, active = well fitted curve in the direction sought with a large enough effect; inconclusive = small, poorly fitted or top-dose-only effect, or another doubt; inactive = no such curve, though single readings can be large; an effect the other way counts as inactive or inconclusive.

CCOCCSc1nc2c(c(=O)[nH]c(=O)n2C)n1CCC(C)C was read as LDHA block inactive.
COc1ccc(-n2nnnc2SCC(=O)Nc2cc(OC)c([N+](=O)[O-])cc2C)cc1 was read as IL1B secr inh inactive, TDP1 cell noCPT inactive, VP16 counter 10µM, RORgamma inh 6.31µM, LDHA block inactive and DT40 TDP1 CPT inactive.
CCN1C(=O)[C@H]2[C@@H](c3ccc(C)cc3)N[C@]3(CCCN(Cc4ccc(F)cc4)C3=O)[C@H]2C1=O was read as IL1B secr inh inactive, TDP1 cell noCPT inconclusive, LDHA block inactive and DT40 TDP1 CPT inconclusive.
Screening CCCCCCCCN1C(=O)[C@H](CC(=O)NCCC(C)C)C[C@@]2(C(=O)OC)CC(C)(C)CC=C12 returned IL1B secr inh inactive, TDP1 cell noCPT inconclusive, LDHA block inactive and DT40 TDP1 CPT inconclusive.
`CCc1ccc(OCC(=O)N(Cc2ccc(C)cc2)Cc2ccco2)cc1` gave TDP1 cell noCPT 20.6µM, LDHA block inactive and DT40 TDP1 CPT inconclusive.
COc1ccc(-c2csc3ncnc(Nc4ccccc4)c23)cc1 was read as TDP1 cell noCPT inactive, LDHA block inactive and DT40 TDP1 CPT inactive.
Screening Cc1cccc(C(C)C)c1NC(=O)c1nn(C)c(=O)c2ccccc12 returned LDHA block inactive.
For COC(=O)C(C)Oc1ccc2cc(-c3ccc(OC)c(OC)c3)c(=O)oc2c1 (stereo not drawn) the results were LDHA block inactive.
`S=c1nc(-c2ccccc2)c(-c2ccccc2)n[nH]1` gave IL1B secr inh inactive, TDP1 cell noCPT inactive, VP16 counter inactive, RORgamma inh 8.9µM, LDHA block inactive and DT40 TDP1 CPT inactive.
`CC(/C=N/NC(=O)c1ccncc1)=C\c1ccccc1` gave IL1B secr inh inactive, TDP1 cell noCPT inactive, VP16 counter inactive, RORgamma inh inactive, LDHA block inactive and DT40 TDP1 CPT inactive.
`Cc1cc(C)c(OCC(=O)Nc2cccc(-c3nc4ncccc4o3)c2)c(Br)c1` gave TDP1 cell noCPT inconclusive, LDHA block inactive and DT40 TDP1 CPT inconclusive.
COc1cccc(-c2nc(C(=O)NCCCN3CCOCC3)cc3c2[nH]c2ccccc23)c1 was read as IL1B secr inh -64, TDP1 cell noCPT 8.2µM, VP16 counter inactive, RORgamma inh inactive, LDHA block inactive and DT40 TDP1 CPT 9.2µM.
For CC(=O)c1cccc(OCc2ccc(C(N)=O)cc2)c1 the results were LDHA block inactive.
Screening Cc1oc(-c2ccccc2)nc1CC(=O)Nc1ccc(F)cc1Cl returned LDHA block inactive.
For COC(=O)c1c(-c2ccc(N(C)C)cc2)sc2ccc(OC)cc12 the results were IL1B secr inh inactive, TDP1 cell noCPT 13µM, LDHA block inactive and DT40 TDP1 CPT inconclusive.
For CN1CCN(C(=O)CSc2cc(=O)n(C)c3ccccc23)CC1 the results were IL1B secr inh inactive, TDP1 cell noCPT inactive, VP16 counter inactive, RORgamma inh inactive, LDHA block inactive and DT40 TDP1 CPT inactive.
COc1ccc(-c2cn3cccnc3n2)cc1NC(=O)c1c(F)cccc1F was read as TDP1 cell noCPT 26µM, LDHA block inactive and DT40 TDP1 CPT inconclusive.
`COc1cc(CC(=O)N2CCN(C(=O)c3ccc4ccccc4c3)CC2)cc(OC)c1OC` gave LDHA block inactive.
`Cc1cccc(-n2ncc(C(=O)N3CCc4ccccc4C3)c2-n2cccc2)c1` gave LDHA block inactive.
Screening CCCCCOc1ccc(Cn2c(=O)oc3ccc(C)cc32)cc1OC returned TDP1 cell noCPT 21µM, LDHA block inactive and DT40 TDP1 CPT 26µM.
`CNC(=S)NNC(=O)c1cccc(C(F)(F)F)c1` gave IL1B secr inh inactive, TDP1 cell noCPT inactive, VP16 counter inactive[0.365 µM], RORgamma inh 11µM, LDHA block inactive and DT40 TDP1 CPT inactive.
CCCCC(=O)Nc1ccc(-c2nc3cc(CC)ccc3o2)cc1 was read as LDHA block inactive.
For CCn1nc(C)cc1C(=O)NC1CCCc2c1cnn2-c1ccc(C)c(C)c1 (stereo not drawn) the results were IL1B secr inh inactive, TDP1 cell noCPT inconclusive, VP16 counter inconclusive, RORgamma inh inactive, LDHA block inactive and DT40 TDP1 CPT inconclusive.
For O=C(NN=Cc1ccccc1O)C1CC1 the results were IL1B secr inh inactive, TDP1 cell noCPT 10.3µM, LDHA block inactive and DT40 TDP1 CPT 5.8µM.
CCc1cccc(C)c1NC(=O)c1cc(=O)c2ccccc2o1 was read as LDHA block inactive.
Screening COc1cc(C)cc2oc(=O)c(CC(=O)NC3CCCCCC3)c(C)c12 returned LDHA block inactive.
For CCC1(c2ccccc2)C(=O)N(C(=O)OC(C)(C)C)N1C(=O)OC(C)(C)C (stereo not drawn) the results were IL1B secr inh inconclusive, TDP1 cell noCPT inactive, LDHA block inactive and DT40 TDP1 CPT inactive.
Cc1ccccc1C(=O)O/N=C(\N)c1ccccc1 was read as IL1B secr inh inactive, TDP1 cell noCPT inactive, VP16 counter 10µM, RORgamma inh 7.1µM, LDHA block inactive and DT40 TDP1 CPT inactive.
Screening CCCNC(=O)CSc1nc2ccc(OCC)cc2s1 returned IL1B secr inh inactive, TDP1 cell noCPT inactive, VP16 counter inactive, RORgamma inh inactive, LDHA block inactive and DT40 TDP1 CPT inactive.
Screening CCOC(=O)c1ccccc1NC(=O)N1CCn2c(C)ccc2C1CC (stereo not drawn) returned IL1B secr inh inactive, TDP1 cell noCPT inconclusive, RORgamma inh inactive[0.365 µM], LDHA block inactive and DT40 TDP1 CPT 23µM.
Screening CCC(C)NC(=O)CSc1nnc(-c2ccncc2)n1CC(F)(F)F (stereo not drawn) returned LDHA block inactive.
Screening CCOc1cc(-c2ccc(OC(=O)c3ccc(C)cc3)c(OC)c2)cc(=O)c2c(C)oc(C)c12 returned TDP1 cell noCPT 5.17µM, LDHA block inactive and DT40 TDP1 CPT 5.8µM.
Screening CN(CC(=O)Nc1ccccc1Br)C(=O)c1sccc1-c1ccccc1 returned IL1B secr inh inactive, TDP1 cell noCPT 13µM, LDHA block inactive and DT40 TDP1 CPT inconclusive.
Cc1cccc(OCC(=O)Nc2ccc(Cl)c(-c3nc4ncccc4o3)c2)c1C was read as TDP1 cell noCPT 16.4µM, LDHA block inactive and DT40 TDP1 CPT 18.4µM.
For Cc1nn(-c2ccccc2)c(C)c1CN(C)C(=O)CNC(=O)c1ccc(Oc2ccccc2)cc1 the results were LDHA block inactive.
O=C(Nc1cccc(Br)c1)c1cc(-c2cccnc2)nc2ccccc12 was read as LDHA block inactive.
